# According to PubChem BioAssay (Tox21):
# Values joined by “and” are separate entries in the source; they are usually repeats but may differ in a detail not shown here. Identical values can stand only once. Results filed as inconclusive are left out. Where a call stands in place of a potency, no number is given. A structure can be active in one record and inactive in another. Active and inactive are the calls of the source. Unless noted, the call rests on the fitted dose curve; in most records, active means well fitted curve in the direction sought with a large enough effect in the repeat runs; inconclusive means weak or mixed curves; inactive means no such curve, though single readings can be large; an effect the other way counts as inactive or inconclusive.
# Columns and labels:
# [1] = qHTS assay to identify small molecule antagonists of the glucocorticoid receptor (GR) signaling pathway - cell viability counter screen (AID 720693); further: nearly all actives have a fitted effect of over 55% in size
# [2] = qHTS assay for identifying genotoxic compounds that show differential cytotoxicity against isogenic chicken DT40 cell lines with known DNA damage response pathways - wild type cell line (AID 743012); further: nearly all actives have a fitted effect of over 60% in size; further: potency means the concentration at half of the fitted maximal effect
# Procedure, shortened: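 Cells (DT40 wild type, 300/well) are treated with DMSO-dissolved compounds after a ~0.5 h pre-incubation and kept 40 h at 37 C/5% CO2. Viability is then measured by CellTiter-Glo luminescence following 30 min at room temperature.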
# [3] = qHTS assay for identifying genotoxic compounds that show differential cytotoxicity against isogenic chicken DT40 cell lines with known DNA damage response pathways - Rev3 mutant cell line (AID 743014); further: nearly all actives have a fitted effect of over 55% in size; further: potency means the concentration at half of the fitted maximal effect
# [4] = qHTS assay for identifying genotoxic compounds that show differential cytotoxicity against isogenic chicken DT40 cell lines with known DNA damage response pathways - Rad54/Ku70 mutant cell line (AID 743015); further: nearly all actives have a fitted effect of over 60% in size; further: potency means the concentration at half of the fitted maximal effect
# [5] = qHTS assay to identify small molecule antagonists of the androgen receptor (AR) signaling pathway - cell viability counter screen (AID 743033; further: nearly all actives have a fitted effect of over 45% in size)
# [6] = qHTS assay to identify small molecule antagonists of the androgen receptor (AR) signaling pathway using the MDA cell line - cell viability counter screen (AID 743041; further: nearly all actives have a fitted effect of over 45% in size)
# Procedure, shortened: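 Same-well cytotoxicity was assessed by CellTiter-Fluor in MDA-kb2 AR-luc cells after 16 h of compound treatment under R1881 agonism.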
# [7] = qHTS assay to identify small molecule antagonists of the thyroid receptor (TR) signaling pathway (AID 743065); further: nearly all actives have a fitted effect of over 55% in size; further: potency means the concentration at half of the fitted maximal effect
# Procedure, shortened: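 GH3.TRE-Luc rat pituitary cells (two TREs driving luciferase) were dosed with compound, then stimulated with 1 nM T3 (final) for 23.5 h at 37 C. ONE-Glo luminescence was the read-out, with CellTiter-Fluor fluorescence as the cytotoxicity counter-screen.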
# [8] = test system: thyroid hormone receptor (rat, GH3 cells); assay: qHTS assay to identify small molecule agonists of the thyroid receptor (TR) signaling pathway (AID 743066; calls by dose curve; further: potency means the concentration at half of the fitted maximal effect)
# [9] = target: Estrogen receptor (Homo sapiens) (UniProt P03372); assay: qHTS assay to identify small molecule antagonists of the estrogen receptor alpha (ER-alpha) signaling pathway (AID 743069; active means well fitted curve in the direction sought with a large enough effect in the signal ratio in the repeat runs, not every such curve was filed as active; the % refers to the signal ratio)
# Procedure, shortened: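 Reporter cells (ER-alpha-bla, HEK293 background) are conditioned overnight in stripped-serum medium (2% charcoal-stripped FBS). Compound and 17beta-estradiol exposure runs 18 hr at 37C, 5% CO2.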
# [10] = qHTS assay to identify small molecule antagonists of the estrogen receptor alpha (ER-alpha) signaling pathway - cell viability counter screen (AID 743074; calls by dose curve;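 further: HEK293 cells carrying ER-alpha-UAS-bla reporter stimulated with 17beta-estradiol; nearly all actives have a fitted effect of over 45% in size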)
# [11] = target: Estrogen receptor (Homo sapiens) (UniProt P03372); assay: qHTS assay to identify small molecule agonists of the estrogen receptor alpha (ER-alpha) signaling pathway (AID 743075; calls by dose curve;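 further: HEK293 GripTite cells with ER-alpha and UAS-driven beta-lactamase reporter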)
# [12] = target: Estrogen receptor (Homo sapiens) (UniProt P03372); assay: qHTS assay to identify small molecule agonists of the estrogen receptor alpha (ER-alpha) signaling pathway using the BG1 cell line (AID 743079); further: nearly all actives have a fitted effect of over 20% in size; further: potency means the concentration at half of the fitted maximal effect
# [13] = qHTS assay to identify small molecule antagonists of the estrogen receptor alpha (ER-alpha) signaling pathway using the BG1 cell line (AID 743080; calls by dose curve;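 further: BG1 cells stimulated with 17beta-estradiol alongside compound; series mostly up to about 70 µM; nearly all actives have a fitted effect of over 25% in size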)
# Procedure, shortened: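 Seeding, 24 h rest, compound transfer from DMSO, 17beta-estradiol addition, 21.5 h incubation, CellTiter-Fluor (30 min, 37 C), then ONE-Glo (30 min, room temperature): this sequence was run on BG1-Luc-4E2 reporter cells.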
# [14] = qHTS assay to identify small molecule antagonists of the estrogen receptor alpha (ER-alpha) signaling pathway using the BG1 cell line - cell viability counter screen (AID 743081);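 further: compound given together with 17beta-estradiol as the ER stimulus; series mostly up to about 70 µM; nearly all actives have a fitted effect of over 45% in size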
# [15] = target: Aromatase (Homo sapiens) (UniProt P11511); assay: qHTS assay to identify aromatase inhibitors (AID 743083); further: series mostly up to about 70 µM; nearly all actives have a fitted effect of over 55% in size
# [16] = qHTS assay to identify small molecule antagonists of the thyroid receptor (TR) signaling pathway - cell viability counter screen (AID 743064); further: nearly all actives have a fitted effect of over 50% in size
# Procedure, shortened: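 Same-well viability check: GH3.TRE-Luc cells stimulated with 1 nM T3 alongside test compound for 23.5 h, followed by CellTiter-Fluor fluorescence.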
# [17] = target: Androgen receptor (Homo sapiens) (UniProt P10275); assay: qHTS assay to identify small molecule antagonists of the androgen receptor (AR) signaling pathway (AID 743035; active means well fitted inhibition curve with a large enough effect in the signal ratio in the repeat runs, not every such curve was filed as active; the % refers to the signal ratio; further: potency means the concentration at half of the fitted maximal effect)
# Procedure, shortened: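 Antagonism is scored as loss of R1881-driven beta-lactamase reporter expression in HEK293 cells carrying the reporter under a UAS element, after 16 h co-treatment at 37C and a 2 h room-temperature FRET substrate read.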
# [18] = target: Androgen receptor (Homo sapiens) (UniProt P10275); assay: qHTS assay to identify small molecule agonists of the androgen receptor (AR) signaling pathway (AID 743036; active means well fitted activation curve with a large enough effect in the signal ratio in the repeat runs, with a control signal flat, not every such curve was filed as active; the % refers to the signal ratio)
# Procedure, shortened: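 Agonist activity was scored by beta-lactamase reporter fluorescence in stably transfected HEK293 cells exposed to compounds for 16 h at 37C and 5% CO2. Substrate loading took 2 h at room temperature.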
# [19] = target: Androgen receptor (Homo sapiens) (UniProt P10275); assay: qHTS assay to identify small molecule agonists of the androgen receptor (AR) signaling pathway using the MDA cell line (AID 743040; further: nearly all actives have a fitted effect of over 20% in size; further: potency means the concentration at half of the fitted maximal effect)
# Procedure, shortened: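 Human breast carcinoma MDA-kb2 reporter cells (MMTV-luc, AR/GR elements) were treated for 16 h at 37C in 0% CO2 following a 5 h settling period. Signal was quantified by ONE-Glo luminescence.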
# [20] = target: Androgen receptor (Homo sapiens) (UniProt P10275); assay: qHTS assay to identify small molecule antagonists of the androgen receptor (AR) signaling pathway using the MDA cell line (AID 743042; further: nearly all actives have a fitted effect of over 55% in size)
# Procedure, shortened: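 MDA-kb2 breast carcinoma cells carrying MMTV-luciferase (AR/GR responsive) were co-treated with compounds and the agonist R1881 for 16 h at 37C. Inhibition read as ONE-Glo luminescence; CellTiter-Fluor fluorescence measured in parallel for cytotoxicity.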
# Chain of Aromatase (Homo sapiens) (P11511 whole entry, looked up): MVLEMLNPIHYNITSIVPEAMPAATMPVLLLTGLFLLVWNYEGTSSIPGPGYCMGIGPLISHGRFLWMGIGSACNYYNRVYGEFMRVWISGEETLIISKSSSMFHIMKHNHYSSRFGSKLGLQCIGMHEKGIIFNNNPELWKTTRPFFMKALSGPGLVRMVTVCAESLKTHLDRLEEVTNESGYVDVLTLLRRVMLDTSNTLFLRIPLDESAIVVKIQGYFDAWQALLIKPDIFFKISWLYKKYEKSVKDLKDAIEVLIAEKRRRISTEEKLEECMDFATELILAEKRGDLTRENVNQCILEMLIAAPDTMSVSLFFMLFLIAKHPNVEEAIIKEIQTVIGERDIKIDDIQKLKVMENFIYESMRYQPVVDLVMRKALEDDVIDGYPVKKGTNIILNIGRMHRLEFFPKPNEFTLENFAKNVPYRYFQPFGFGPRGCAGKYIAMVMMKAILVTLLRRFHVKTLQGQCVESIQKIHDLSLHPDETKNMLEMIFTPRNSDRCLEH
# Chain of Estrogen receptor (Homo sapiens) (P03372 whole entry, looked up): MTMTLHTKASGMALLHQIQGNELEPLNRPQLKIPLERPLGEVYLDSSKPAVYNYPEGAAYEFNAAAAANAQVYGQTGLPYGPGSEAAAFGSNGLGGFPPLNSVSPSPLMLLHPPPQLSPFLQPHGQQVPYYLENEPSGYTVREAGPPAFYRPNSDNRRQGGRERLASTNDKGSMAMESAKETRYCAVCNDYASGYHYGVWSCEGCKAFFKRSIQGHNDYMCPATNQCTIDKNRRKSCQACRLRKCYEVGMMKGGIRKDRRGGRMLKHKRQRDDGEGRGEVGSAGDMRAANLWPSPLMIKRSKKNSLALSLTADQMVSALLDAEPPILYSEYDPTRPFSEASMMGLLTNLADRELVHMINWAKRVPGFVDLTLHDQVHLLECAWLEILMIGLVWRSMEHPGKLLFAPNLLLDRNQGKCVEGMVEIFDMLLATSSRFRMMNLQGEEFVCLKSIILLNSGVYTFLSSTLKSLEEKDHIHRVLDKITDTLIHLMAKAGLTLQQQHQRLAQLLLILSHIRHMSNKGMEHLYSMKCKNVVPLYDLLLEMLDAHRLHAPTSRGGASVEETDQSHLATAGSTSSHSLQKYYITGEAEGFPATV
# Chain of Androgen receptor (Homo sapiens) (P10275 whole entry, looked up): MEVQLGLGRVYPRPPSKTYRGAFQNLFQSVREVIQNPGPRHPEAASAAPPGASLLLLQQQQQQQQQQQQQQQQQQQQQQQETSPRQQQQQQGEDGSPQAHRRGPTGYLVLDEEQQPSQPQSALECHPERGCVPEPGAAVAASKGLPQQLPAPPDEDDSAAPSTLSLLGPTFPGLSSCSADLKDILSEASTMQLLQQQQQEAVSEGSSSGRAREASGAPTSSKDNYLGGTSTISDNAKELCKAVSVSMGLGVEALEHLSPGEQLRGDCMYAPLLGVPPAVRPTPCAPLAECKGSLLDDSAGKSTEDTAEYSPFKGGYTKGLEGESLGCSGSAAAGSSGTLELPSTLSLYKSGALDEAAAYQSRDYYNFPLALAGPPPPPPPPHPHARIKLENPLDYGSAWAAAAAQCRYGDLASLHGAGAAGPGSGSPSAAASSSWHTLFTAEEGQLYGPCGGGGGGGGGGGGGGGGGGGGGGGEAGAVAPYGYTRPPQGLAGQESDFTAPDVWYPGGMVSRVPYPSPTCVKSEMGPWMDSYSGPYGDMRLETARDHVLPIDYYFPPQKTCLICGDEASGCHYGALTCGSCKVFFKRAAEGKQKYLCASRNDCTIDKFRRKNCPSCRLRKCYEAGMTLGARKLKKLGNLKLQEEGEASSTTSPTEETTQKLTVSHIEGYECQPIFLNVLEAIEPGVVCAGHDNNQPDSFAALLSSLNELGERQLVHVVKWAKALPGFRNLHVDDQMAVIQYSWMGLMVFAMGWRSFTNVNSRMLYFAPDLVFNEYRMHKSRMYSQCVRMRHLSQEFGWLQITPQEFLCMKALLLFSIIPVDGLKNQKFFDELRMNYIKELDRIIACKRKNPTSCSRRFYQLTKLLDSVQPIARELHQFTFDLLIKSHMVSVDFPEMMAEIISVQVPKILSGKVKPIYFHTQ
SMILES,Potency [1],Potency [2],Potency [3],Potency [4],Potency [5],Potency [6],Potency [7],Potency [8],Potency [9],Potency [10],Potency [11],Potency [12],Potency [13],Potency [14],Potency [15],Potency [16],Potency [17],outcome [18],Potency [19],Potency [20]
NCCOCCO,inactive,inactive,inactive,inactive,inactive,inactive,inactive,inactive,inactive,inactive,inactive,inactive,inactive,inactive,inactive,,,,,
CCCCCCCCCCC(CO)CCCCCCCC (configuration not stated),inactive,inactive,inactive,inactive,inactive,inactive,inactive,inactive,,inactive,,,,inactive,inactive,inactive,,,,
C=C1C[C@H]2[C@@H]3C=C(C)C4=CC(=O)CC[C@]4(C)[C@H]3CC[C@]2(C)[C@@]1(OC(C)=O)C(C)=O,inactive,7.5 µM (active) and 14 µM (active),8.41 µM (active) and 14 µM (active),10.6 µM (active) and 17.6 µM (active),inactive,inactive,23.7 µM (active) and 15.7 µM (active),inactive,inactive,inactive,,inactive,inactive,inactive,inactive,,1.77 µM (active),inactive,47.3 nM (active) and 27.9 nM (active),inactive
CC(C)(C)c1cccc(C(C)(C)C)c1O,inactive,inactive,inactive,inactive,inactive,inactive,inactive,inactive,inactive,inactive,inactive,inactive,inactive,inactive,inactive,inactive,,,,
Cc1ccc(S(=O)(=O)O)cc1C,inactive,inactive,inactive,inactive,inactive,inactive,inactive,inactive,inactive,inactive,inactive,inactive,inactive,inactive,inactive,inactive,,,,
C[C@]12C=CC(=O)C=C1CC[C@H]1[C@@H]3C[C@@H](O)[C@](O)(C(=O)CO)[C@@]3(C)C[C@H](O)[C@@]12F,inactive,68.6 µM (active),8.63 µM (active),48.6 µM (active),inactive,inactive,inactive,inactive,,inactive,inactive,4.73 µM (active) and 48.6 µM (active),,inactive,inactive,inactive,,,,
Cc1ccc(S(=O)(=O)NCl)cc1,inactive,inactive,inactive,inactive,inactive,inactive,,inactive,inactive,inactive,inactive,inactive,inactive,inactive,inactive,inactive,,,,
CN(C)/N=N/c1nc[nH]c1C(N)=O,inactive,inactive,inactive,62 µM (active),inactive,inactive,inactive,inactive,inactive,inactive,inactive,inactive,inactive,inactive,inactive,inactive,,,,
O=C(O)c1cc(=O)[nH]c(=O)[nH]1,inactive,inactive,inactive,inactive,inactive,inactive,inactive,inactive,inactive,inactive,inactive,inactive,inactive,inactive,inactive,inactive,,,,
CCCOCCO,inactive,inactive,inactive,inactive,inactive,inactive,inactive,inactive,,inactive,,,,inactive,inactive,inactive,,,,
CCCCCCC(C)O (configuration not stated),inactive,inactive,inactive,inactive,inactive,inactive,inactive,55.6 µM (active) and inactive,inactive,inactive,inactive,inactive,inactive,inactive,inactive,inactive,,,,
CC(=O)Nc1ccc2c(c1)Cc1cc(NC(C)=O)ccc1-2,inactive,inactive,inactive,inactive,inactive,inactive,inactive,inactive,inactive,inactive,inactive,9.66 µM (active) and 864 nM (active),,inactive,inactive,inactive,,,,
COC(=O)CC(=O)OC,inactive,inactive,inactive,inactive,inactive,inactive,inactive,inactive,inactive,inactive,inactive,inactive,inactive,inactive,inactive,inactive,,,,
CC1(C)C(C=C(Cl)Cl)C1C(=O)OCc1cccc(Oc2ccccc2)c1 (configuration not stated),inactive,inactive,inactive,inactive,inactive,inactive,inactive,inactive,inactive,inactive,inactive,inactive,inactive,inactive,inactive,inactive,inactive,inactive,inactive,inactive
